The results in this text go back to PubChem BioAssay.

The structures appear in SMILES notation. Activity calls are given as the source filed them.

The nature of assay [1]: compounds binding Alexa647 anti-His antibody – biochemical, small-molecule microarray, 635 nm fluorescence, artefact control for SMM control protein annotation, primary screen (AID 1128).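 Further: score merges feature fluorescence with signal-to-noise for each printed compound spot.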 The settings on record: higher = more signal.
For assay [2], the system named is Human papillomavirus type 1a E7 protein (residues 1-88). Description: HPV1a E7 small-molecule binders, primary screen, biochemical, small-molecule microarray, residues 1-88, 635 nm (AID 1129). The settings on record: small-molecule microarray binding, fluorescence 635 nm; higher = more signal.
The target of assay [3] is Focal adhesion kinase 1 (Homo sapiens) (UniProt Q05397). In words: PTK2 protein binding on printed compound slides – biochemical, small-molecule microarray, 635/667 nm fluorescence, BSA, DTT, primary screen (AID 1130).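 Further: composite of spot emission at 667 nm and signal to noise over triplicate slides.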 The settings on record: 635 nm fluorescence, higher = more signal.
The test system of assay [4] is Fibrinogen (Alexa647-labelled). In words: Alexa647-fibrinogen binding to printed small molecules – biochemical, small-molecule microarray, 635/667 nm fluorescence, artefact control for SMM control-protein annotation, profiling panel (AID 1131).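 Further: z-score merges 667 nm fluorescence with per-spot signal-to-noise over triplicate slides.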 The settings on record: fibrinogen-A647 binding fluorescence, higher = more signal.
Assay [5] concerns the target Follistatin (Homo sapiens) (UniProt P19883). In words: FST protein binding to printed compounds – biochemical, small-molecule microarray, 635/667 nm fluorescence, primary screen (AID 1132). The settings on record: 635 nm fluorescence, higher = more signal.
Assay [6] concerns the target Fibroblast growth factor 2 (Homo sapiens) (UniProt P09038). In words: basic fibroblast growth factor binding to printed compounds – biochemical, small-molecule microarray, 635/667 nm fluorescence, primary screen (AID 1133). The conditions noted are these: FGF2, fluorescence 635/667, higher = more signal.
The nature of assay [7]: JC-1 mitochondrial potential readout, lung cancer cells – cell-based, A549, JC-1 fluorescence, basal, 24 h, 100 nL, profiling panel (AID 1138).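 Further: A549 lung adenocarcinoma cells under basal conditions with no added stimulus; test concentration not given here.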 The conditions noted are these: higher = more signal.
The subject of a further assay is Lefty1. Description: Lefty1 protein binding to printed compounds – biochemical, small-molecule microarray, 635/667 nm fluorescence, primary screen (AID 1139). The conditions noted are these: fluorescence 635/667, higher = more signal.
In assay [8] the test system is wheat germ agglutinin (Triticum aestivum), Alexa647-labelled. In words: Alexa647-WGA lectin binding to printed small molecules – biochemical, small-molecule microarray, 635/667 nm fluorescence, artefact control for SMM control-protein annotation, profiling panel (AID 1140).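 Further: score merges 667 nm feature emission with signal to noise over triplicate slides.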 The settings on record: WGA-A647 binding, 635 nm fluorescence, higher = more signal.
The target of assay [9] is Luciferin 4-monooxygenase (Photinus pyralis) (UniProt P08659). In words: inhibition of purified Photinus pyralis luciferase – biochemical, luminescence, purified enzyme, 2006 set, primary screen (AID 1141).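 Further: cell-free assay with purified firefly luciferase at 100 ng per well in PBS; test concentration not given here.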 The conditions noted are these: purified firefly luciferase, SteadyGlo luminescence, 30 min; higher = more signal, called active from +8 up or from −8 down.
Sequence of Luciferin 4-monooxygenase (Photinus pyralis) (P08659 whole entry, looked up): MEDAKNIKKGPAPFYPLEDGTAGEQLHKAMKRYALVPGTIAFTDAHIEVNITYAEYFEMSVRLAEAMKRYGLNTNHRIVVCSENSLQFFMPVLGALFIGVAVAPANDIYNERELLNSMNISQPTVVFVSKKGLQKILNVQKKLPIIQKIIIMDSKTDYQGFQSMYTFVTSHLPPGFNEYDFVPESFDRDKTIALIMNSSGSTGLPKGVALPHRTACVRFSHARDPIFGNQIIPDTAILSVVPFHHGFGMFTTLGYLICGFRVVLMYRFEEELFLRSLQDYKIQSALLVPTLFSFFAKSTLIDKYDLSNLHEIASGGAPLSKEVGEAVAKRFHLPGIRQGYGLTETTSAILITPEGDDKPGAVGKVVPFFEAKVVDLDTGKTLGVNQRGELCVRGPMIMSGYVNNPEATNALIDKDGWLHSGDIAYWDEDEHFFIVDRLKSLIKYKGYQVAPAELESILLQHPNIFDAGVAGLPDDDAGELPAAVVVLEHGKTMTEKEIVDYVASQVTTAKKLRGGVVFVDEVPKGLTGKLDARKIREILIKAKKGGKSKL

Sequence of Fibroblast growth factor 2 (Homo sapiens) (P09038 whole entry, looked up): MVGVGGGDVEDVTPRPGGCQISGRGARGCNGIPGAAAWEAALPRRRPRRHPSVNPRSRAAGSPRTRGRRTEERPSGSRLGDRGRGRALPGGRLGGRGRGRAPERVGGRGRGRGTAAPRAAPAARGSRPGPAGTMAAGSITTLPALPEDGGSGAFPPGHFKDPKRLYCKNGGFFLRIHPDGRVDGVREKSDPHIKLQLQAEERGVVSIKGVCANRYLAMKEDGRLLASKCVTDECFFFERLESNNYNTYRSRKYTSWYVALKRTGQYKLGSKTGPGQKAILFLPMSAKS
Sequence of Follistatin (Homo sapiens) (P19883 whole entry, looked up): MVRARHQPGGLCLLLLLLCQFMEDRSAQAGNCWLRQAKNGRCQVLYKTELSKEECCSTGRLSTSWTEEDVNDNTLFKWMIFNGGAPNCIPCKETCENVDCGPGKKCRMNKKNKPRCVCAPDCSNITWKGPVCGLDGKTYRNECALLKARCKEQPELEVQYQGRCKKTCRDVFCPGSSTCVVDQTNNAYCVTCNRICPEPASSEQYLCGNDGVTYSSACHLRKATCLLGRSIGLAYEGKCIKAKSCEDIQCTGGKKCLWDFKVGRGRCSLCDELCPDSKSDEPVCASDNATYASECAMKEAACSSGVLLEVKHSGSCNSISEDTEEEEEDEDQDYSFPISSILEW
Sequence of Focal adhesion kinase 1 (Homo sapiens) (Q05397 whole entry, looked up): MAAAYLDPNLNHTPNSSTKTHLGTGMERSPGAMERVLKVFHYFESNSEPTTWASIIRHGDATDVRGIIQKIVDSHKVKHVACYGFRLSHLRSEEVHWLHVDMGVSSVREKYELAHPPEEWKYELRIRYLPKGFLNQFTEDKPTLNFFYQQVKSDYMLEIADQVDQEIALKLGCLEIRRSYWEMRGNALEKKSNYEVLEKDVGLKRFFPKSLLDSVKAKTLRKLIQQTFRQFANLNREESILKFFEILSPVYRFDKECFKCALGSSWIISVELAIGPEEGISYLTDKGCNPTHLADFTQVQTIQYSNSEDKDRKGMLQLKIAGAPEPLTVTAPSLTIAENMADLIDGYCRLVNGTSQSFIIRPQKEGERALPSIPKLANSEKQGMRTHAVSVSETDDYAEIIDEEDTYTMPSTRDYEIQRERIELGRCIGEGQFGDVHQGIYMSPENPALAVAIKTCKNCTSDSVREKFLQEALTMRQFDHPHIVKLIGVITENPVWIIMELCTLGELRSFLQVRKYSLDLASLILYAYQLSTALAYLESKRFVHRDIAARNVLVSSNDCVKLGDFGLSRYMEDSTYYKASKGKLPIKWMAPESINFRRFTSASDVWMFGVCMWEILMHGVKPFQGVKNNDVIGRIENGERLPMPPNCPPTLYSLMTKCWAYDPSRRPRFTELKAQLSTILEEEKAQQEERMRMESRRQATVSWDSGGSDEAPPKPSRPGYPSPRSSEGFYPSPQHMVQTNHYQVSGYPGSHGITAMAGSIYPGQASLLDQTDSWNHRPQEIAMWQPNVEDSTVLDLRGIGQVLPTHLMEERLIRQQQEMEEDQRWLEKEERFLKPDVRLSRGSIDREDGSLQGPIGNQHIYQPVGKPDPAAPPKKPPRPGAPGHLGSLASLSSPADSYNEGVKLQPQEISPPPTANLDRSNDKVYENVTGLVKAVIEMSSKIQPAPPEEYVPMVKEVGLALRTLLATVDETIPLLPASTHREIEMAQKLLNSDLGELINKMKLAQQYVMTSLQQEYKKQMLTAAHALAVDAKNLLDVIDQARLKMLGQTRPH

In the case of `C=C(C(=O)CC[C@H](OC(=O)c1ccccc1-c1ccccc1C(=O)O)c1cccc(OCCO)c1)C(C)C`, the composite z-score in assay [1] was 0.0001; in [2], -0.399; in [3], 0.0444; in [4], 0.0591; in assay [5], 0.319; in assay [6], 0.85. In addition, the composite z-score in the assay on Lefty1 is 0.485; in [8], 0.36. Further, the z-score in assay [7] is -0.697; in assay [9], -0.373 (inactive).
In the case of `CC(C)C(CO)N1C(=O)[C@@H]2C3C(=O)OCCC/C=C\[C@H]3OC23C=CCN(Cn2nnc4ccccc42)C(=O)[C@@H]13` (stereo not given in full), the composite z-score in assay [1] is 2.67; in [2] it was -0.233; in assay [3], -0.0444; in [4], -1.18; in [5], -0.0048; in assay [6], -1.08. Further, the composite z-score in the assay on Lefty1 is -0.0488; in [8], -0.422. Moreover, the z-score in assay [7] was -0.477; in assay [9], -0.0817 (inactive).
Regarding `[N-]=[N+]=Nc1ccccc1C[C@]1(C(=O)O)COC(c2ccc(OCCCO)cc2)=N1`, the composite z-score in assay [1] was -0.047; in assay [2], -0.914; in assay [3], 0.0699; in assay [4] it was -1.45; in [5] it was -0.224; in assay [6], -0.717. The composite z-score in the assay on Lefty1 was -0.843; in assay [8], 0.396. Also, the z-score in assay [7] is -0.991; in assay [9] it was -13.9 (active).
`COc1cc(NN2C(C(O)c3cc(OC)c(OC)c(OC)c3)C=CC3C(=O)N(C)C(=O)C32)cc(OC)c1OC` (stereo not given): the composite z-score in assay [1] was found to be 0.661; in assay [2], 1.07; in [3] it was 0.368; in assay [4], 0.169; in assay [5], 0.67; in [6], 0.0023. Besides, the composite z-score amounted to 0.289 in the assay on Lefty1 and 0.694 in [8]. The z-score in [7] was 1.38; in assay [9] it was 0.229 (inactive).
Consider `C=CC[C@]1(C(=O)N2CCOCC2)COC(c2ccc(OCCCO)cc2)=N1`, for which the composite z-score in assay [1] was found to be 2.4; in assay [2], 1.3; in assay [3], 0.555; in assay [4], 0.837; in [5], 1.33; in [6], 0.386. Further, the composite z-score in the assay on Lefty1 is 0.768; in assay [8], 0.959. Moreover, the z-score in assay [7] is -0.772; in [9] it was 0.566 (inactive).
As to `COc1cccc(C)c1NC(=O)O[C@H]1[C@H](OC(=O)Nc2ccccc2-c2ccccc2)[C@H](OC(=O)Nc2ccccc2-c2ccccc2)[C@@H](OC)O[C@@H]1CO`, the composite z-score worked out at 0.528 in assay [1]; 1.22 in assay [2]; 0.588 in assay [3]; 0.974 in assay [4]; 1.35 in assay [5]; 0.79 in assay [6]. Also, the results for the composite z-score (in the assay with Lefty1; in assay [8]) were 0.906 and 0.79, respectively. Further, the values for the z-score in assay [7] and in assay [9] were -0.41 and -0.33 (inactive), respectively.
Regarding `CN(C)C(=O)[C@]1(CCC(=O)OC(C)(C)C)N=C(c2ccc(OCCCO)cc2)O[C@@H]1c1ccccc1CN=[N+]=[N-]`, the composite z-score in assay [1] was 1.31; in [2] it was 1.21; in assay [3] it was 0.706; in assay [4] it was 0.961; in assay [5], 1.25; in assay [6], -0.0399. The composite z-score was found to be 0.0183 in the assay with Lefty1 and 1.42 in [8]. Besides, the z-score in [7] was 1.03; in assay [9], -0.703 (inactive).
Take `O=C(Cc1ccccc1)[C@H]1C2C=CCCC(c3ccccc3)=C2CN1Cc1ccccc1` (stereo not given in full): the composite z-score was -0.162 in assay [1]; -0.304 in assay [2]; -0.241 in assay [3]; -0.0983 in assay [4]; 0.436 in assay [5]; 0.869 in assay [6]. Besides, the composite z-score with Lefty1 was -0.519; in assay [8], -0.394. Moreover, the values for the z-score in assay [7] and in [9] were 1.77 and -1.06 (inactive), respectively.
For `CCCC=C(CCC)[C@@H](NC(=O)c1cccs1)c1ccc(C(=O)OC)cc1`, the composite z-score amounted to 0.196 in assay [1]; 0.741 in assay [2]; 0.205 in assay [3]; 0.686 in assay [4]; 0.816 in assay [5]; 1.13 in assay [6]. The composite z-score with Lefty1 was -0.223; in assay [8], -0.119. Moreover, the z-score is 0.733 in [7] and 2.23 (inactive) in assay [9].
For `CC[C@@H]1C=C(C(=O)O)[C@H](c2ccccc2)N1S(=O)(=O)c1ccc(C)cc1`, the composite z-score was 2.57 in assay [1]; 1.17 in [2]; 0.178 in assay [3]; 0.594 in assay [4]; -0.0393 in assay [5]; -0.241 in [6]. Further, the composite z-score was found to be 0.362 in the assay with Lefty1 and 1.05 in [8]. Further, the z-score in assay [7] is -0.719; in [9], 1.09 (inactive).
Take `COc1ccc([C@H]2OC[C@@H]3C[C@H](Cc4ccccc4)C(=O)N32)cc1`: the composite z-score in assay [1] was determined as 0.606; in [2], 0.358; in assay [3], 0.0039; in assay [4] it was 0.179; in [5], 0.416; in assay [6], 0.511. The composite z-score with Lefty1 came out at 0.374; in assay [8] it was 0.582. For the same compound, the z-score in assay [7] is 0.239; in assay [9], -0.0539 (inactive).
Take `NCCCCCNC(=O)[C@@H]1C[C@@H]2C(=O)N[C@@H](CCCCN)C(=O)N2[C@@H]1c1ccc(O)cc1`: the composite z-score in assay [1] amounted to 1.98; in assay [2] it was 1.23; in assay [3], 0.294; in assay [4], 0.782; in [5] it was 1.42; in assay [6], 1.74. Further, the composite z-score with Lefty1 is 1.57; in assay [8], 1.14. For the same compound, the z-score in assay [7] was -0.862; in assay [9], -0.364 (inactive).
Turning to `CC(=O)NCCCC[C@@H]1NC(=O)[C@@H]2C[C@H](C(=O)NCCCCCN)[C@H](c3ccc(O)cc3)N2C1=O`, the composite z-score in assay [1] was 0.367; in assay [2], 1.19; in [3], 0.445; in [4], 0.671; in [5], 1.33; in [6] it was 1.24. In addition, the composite z-score in the assay on Lefty1 is 1.58; in [8], 0.283. Moreover, the z-score in assay [7] is -0.664; in assay [9], -0.399 (inactive).
Take `COC(=O)[C@]1(CCS(=O)(=O)c2ccccc2)N=C(c2ccc(OCCCO)cc2)O[C@@H]1c1ccccc1N=[N+]=[N-]`: the composite z-score was 3.54 in assay [1]; 1.27 in assay [2]; 0.263 in [3]; 0.906 in [4]; 1.39 in assay [5]; 1.75 in assay [6]. Moreover, the composite z-score in the assay on Lefty1 worked out at 0.387; in assay [8], 1.09. The z-score was -0.447 in assay [7] and -1.32 (inactive) in assay [9].
For the compound `COC(=O)[C@@]1(Cc2ccc(F)cc2)[C@H]2c3cc(C(=O)N4CCCC4)n(CCc4c[nH]c5ccccc45)c3C[C@H]2CN1C(=O)c1ccccc1`, the composite z-score is 1.56 in [1]; 1.26 in [2]; 1.27 in assay [3]; 0.97 in assay [4]; 0.867 in [5]; 0.577 in assay [6]. Besides, the composite z-score in the assay with Lefty1 was -0.627; in assay [8], 0.816. For the same compound, the figures for the z-score in [7] and in assay [9] were 0.775 and 2.04 (inactive), respectively.
As to `COC(=O)[C@@H]1N=C(c2ccc(OCCCO)cc2)O[C@@H]1C`, the composite z-score is 0.217 in assay [1]; 0.0927 in assay [2]; 0.517 in assay [3]; -0.323 in assay [4]; 1.17 in assay [5]; 0.936 in [6]. In addition, the composite z-score in the assay on Lefty1 was 0.516; in assay [8], -0.257. The z-score was 0.669 in [7] and -13.8 (active) in assay [9].
As to `CC(C)c1ccc(NN2C(C(O)c3ccc(C#N)cc3)C=CC3C(=O)N(c4ccccc4)C(=O)C32)cc1` (stereo not given), the composite z-score in [1] was 0.433; in [2] it was 1.21; in [3], 1.97; in assay [4], 1.04; in assay [5], 1.01; in [6], -0.14. The composite z-score is -0.278 in the assay on Lefty1 and 0.949 in assay [8]. In addition, the z-score is -0.131 in assay [7] and -0.973 (inactive) in assay [9].
